Results on 9 molecules are retold here after PubChem BioAssay (Tox21).

For experiment [1], the target named is Progesterone receptor (Homo sapiens) (UniProt P06401). Nature of the experiment: qHTS assay to identify small molecule agonists of the progesterone receptor (PR) signaling pathway (AID 1346784; calls by dose curve; also: nearly all actives have a fitted effect of over 30% in size). The procedure, abridged:
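Fluorescence from LiveBLAzer B/G FRET substrate cleavage (2 hr, RT) reported PR activation in PR-UAS-bla HEK 293T cells treated 16 hr at 37C/5% CO2 with compounds; medium contained 2% charcoal-stripped FBS.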

For experiment [2] the target is unchanged. Nature of the experiment: qHTS assay to identify small molecule antagonists of the progesterone receptor (PR) signaling pathway (AID 1346795; active = well fitted inhibition curve with a large enough effect in the signal ratio in the repeat runs, not every such curve was filed as active; the % refers to the signal ratio; also: potency is read from the fitted curve at half-maximal effect). The procedure, abridged: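 Fluorescence intensity measured 2 hr after adding beta-lactamase FRET substrate to PR-UAS-bla HEK293T cells that had been co-treated 16 hr with compound and 1 nM R5020 (final concentration) in 2% charcoal-stripped FBS.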
In general terms: qHTS replaces the single test concentration by a dilution series.

The nature of experiment [3]: qHTS assay to identify small molecule agonists of the progesterone receptor (PR) signaling pathway - cell viability counter screen (AID 1346799; calls by dose curve; also: nearly all actives have a fitted effect of over 45% in size). The procedure, abridged:
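In parallel with the beta-lactamase readout, cytotoxicity toward PR-UAS-bla HEK293T cells was measured by CellTiter-Glo luminescence following 16 hr compound incubation in 2% charcoal-stripped FBS medium.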

Experiment [4] is described as follows: qHTS assay to identify small molecule antagonists of the TGF-beta/Smad signaling pathway - cell viability counter screen (AID 1346824). Also: nearly all actives have a fitted effect of over 50% in size. In outline: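 SBE-bla HEK 293T cells, incubated overnight, then compound plus 0.25 ng/mL TGF-beta1 (stock added) for 5 hr at 37 C. Viability was read in the same wells by CellTiter-Glo luminescence after 30 min at room temperature.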

The nature of experiment [5]: qHTS assay to identify small molecule agonists of the TGF-beta/Smad signaling pathway - cell viability counter screen (AID 1346829). Also: top concentration of the series differs between compounds; nearly all actives have a fitted effect of over 45% in size. The procedure, abridged: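 Same-well cytotoxicity: CellTiter-Glo added after the 2 hr room-temperature beta-lactamase substrate step, luminescence measured 30 min later; cells had 5 hr of compound at 37 C.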
Experiment [6] can be described thus: qHTS assay to identify small molecule agonists of the TGF-beta/Smad signaling pathway (AID 1346859; active = well fitted activation curve with a large enough effect in the signal ratio in the repeat runs, not every such curve was filed as active; the % refers to the signal ratio; also: series mostly up to about 77 µM). In outline:
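After overnight seeding, SBE-bla HEK 293T cells are dosed with compounds in DMSO and kept 5 hr at 37 C, 5% CO2. LiveBLAzer-type FRET substrate is then applied for 2 hr at room temperature.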

For experiment [7], the target named is Thyrotropin-releasing hormone receptor (Homo sapiens) (UniProt P34981). Nature of the experiment: qHTS assay to identify small molecule agonists of the thyrotropin-releasing hormone receptor (TRHR) signaling pathway (AID 1346891; calls by dose curve;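 also: HEK293 cells expressing TRHR with calcium dye readout; series mostly up to about 58 µM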). In outline: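 Compounds were tested as agonists at 15 concentrations, in triplicate, on TRHR-Hek293 cells; calcium-sensitive dye fluorescence was recorded for 3 min following addition.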

Experiment [8] in a line: Human pregnane X receptor (PXR) small molecule agonists, qHTS cell viability counter screen (AID 1346977). Also: nearly all actives have a fitted effect of over 50% in size. In outline:
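Viability counter screen: CellTiter-Fluor signal in PXR-Luc HepG2 cells, 24hr compound exposure, 37C, 5% CO2.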

The nature of experiment [9]: Caspase-3/7 induction in HepG2 cells by small molecules, qHTS assay (AID 1346978). Also: nearly all actives have a fitted effect of over 15% in size. The procedure, abridged: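 Wild-type HepG2 cells, 2,000/well, settled 5 hr at 37 C and 5% CO2, then compound-treated for 17 hr; caspase-3/7 activity read by luminescent Caspase-Glo 3/7 after 30 min at room temperature.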
Experiment [10] is described as follows: Caspase-3/7 induction in CHO-K1 cells by small molecules, qHTS cell viability counter screen (AID 1346979). Also: nearly all actives have a fitted effect of over 35% in size. Also: potency is read from the fitted curve at half-maximal effect. The procedure, abridged:
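Viability readout by fluorescence (CellTiter-Fluor) on wild-type CHO-K1 cells exposed for 16hr at 37C and 5% CO2 to compounds delivered in DMSO; reagent incubated 1hr before reading.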

The nature of experiment [11]: Caspase-3/7 induction in CHO-K1 cells by small molecules, qHTS assay (AID 1346980). Also: nearly all actives have a fitted effect of over 15% in size. The procedure, abridged:
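Wild-type CHO-K1 cells exposed to compounds for 17hr at 37 C, 5% CO2. Caspase-3/7 activity then measured by Caspase-Glo 3/7 luminescence after 30min at room temperature.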

A short description of experiment [12]: Caspase-3/7 induction in HepG2 cells by small molecules, qHTS cell viability counter screen (AID 1346981). Also: series mostly up to about 92 µM; nearly all actives have a fitted effect of over 30% in size. The procedure, abridged: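 In this quantitative HTS counter screen, compounds delivered in DMSO were left on unmodified HepG2 cells for 16 hr at 37 C. Viability was then determined fluorometrically with CellTiter-Fluor, in parallel with caspase-3/7 induction in the same wells.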

Experiment [13] has as its target Nuclear receptor subfamily 1 group I member 2 (Homo sapiens) (UniProt O75469). Nature of the experiment: Human pregnane X receptor (PXR) small molecule agonists, qHTS assay (AID 1346982). Also: nearly all actives have a fitted effect of over 35% in size. Also: potency is read from the fitted curve at half-maximal effect. In outline:
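Reporter HepG2 cells expressing PXR-Luc are cultured in charcoal-stripped FBS (5%), treated with compounds for 24 hr at 37 C, and assayed by ONE-Glo luminescence after 30 min at room temperature.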

In experiment [14] the target is Nuclear receptor subfamily 1 group I member 2 (Rattus norvegicus) (UniProt Q9R1A7). The experiment can be described thus: Rat pregnane X receptor (rPXR) activation by small molecules, qHTS assay (AID 1346983). Also: nearly all actives have a fitted effect of over 20% in size. Particulars: rPXR luciferase reporter cells, One-Glo luminescence, 24 h; max activation: active compounds read high. The procedure, abridged:
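Cell-based rPXR activation assay: rPXR cells, 2,000 per well, rested 5hr at 37 C, then exposed to compounds in DMSO for 24 hr at 37 C. Luciferase activity read by One-Glo luminescence after 30 min at room temperature.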

Experiment [15] addresses Nuclear receptor subfamily 1 group I member 2 (Homo sapiens) (UniProt O75469). Nature of the experiment: CYP3A4 induction through human pregnane X receptor (PXR) by small molecules, qHTS assay (AID 1346984). Also: nearly all actives have a fitted effect of over 40% in size. In outline: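 Induction measured in HepG2-based DPX-2 cells co-expressing human PXR and a CYP3A4 promoter-driven luciferase. After a 24-hour compound exposure, cells received CYP3A4 luciferin substrate at 3uM final for 3 hours, and light output was then recorded.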

For experiment [16] the target is unchanged. Nature of the experiment: Human pregnane X receptor (PXR) activation by small molecules, qHTS assay (AID 1346985). Also: nearly all actives have a fitted effect of over 40% in size. In outline:
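DPX-2 cells (HepG2 co-transfected with a PXR response element and a CYP3A4-promoter luciferase construct) were seeded at 2,000 per well, rested 5 hr at 37C, then exposed to DMSO-dissolved compounds for 24 hr. Activation was read as luciferase luminescence.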

Experiment [17] concerns the target Cytochrome P450 2D6 (Homo sapiens) (UniProt P10635). The experiment can be described thus: Cytochrome P450 Family 2 Subfamily D Member 6 (CYP2D6) small molecule antagonists: luciferase reporter qHTS assay (AID 1671196). Also: nearly all actives have a fitted effect of over 50% in size. Also: potency is read from the fitted curve at half-maximal effect. The procedure, abridged:
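Test chemicals meet CYP2D6 plus proluciferin substrate (10 min, RT); NADPH regenerating solution then drives turnover for 1 h. Detection reagent halts the reaction; luminescence measured after 20 min.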
A general note: In a reporter assay the amount or activity of a reporter protein is the signal.

Experiment [18] concerns the target Cytochrome P450 2C19 (Homo sapiens) (UniProt P33261). The experiment can be described thus: Cytochrome P450 Family 2 Subfamily C Member 19 (CYP2C19) small molecule antagonists: luciferase reporter qHTS assay (AID 1671197). Also: nearly all actives have a fitted effect of over 65% in size. Also: potency is read from the fitted curve at half-maximal effect. The procedure, abridged:
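Quantitative high-throughput screen of the Tox21 library using CYP2C19 with proluciferin substrate. Reaction: NADPH regeneration, 37C, 1 h, after 10 min compound preincubation at room temperature. Readout: luminescence.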

The nature of experiment [19]: qHTS assay to identify small molecule antagonists of the progesterone receptor (PR) signaling pathway - cell viability counter screen (AID 1346798). Also: nearly all actives have a fitted effect of over 50% in size. Also: potency is read from the fitted curve at half-maximal effect. In outline:
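CellTiter-Glo luminescence; PR-UAS-bla HEK293T, 3,000 cells/well; compound + R5020, 16 hr, 37C/5% CO2; 30 min RT before read.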

The target in experiment [20] is Thyrotropin-releasing hormone receptor (Homo sapiens) (UniProt P34981). The experiment can be described thus: qHTS assay to identify small molecule antagonists of the thyrotropin-releasing hormone receptor (TRHR) signaling pathway (AID 1346877; active = well fitted inhibition curve with a large enough effect in the repeat runs, not every such curve was filed as active; also: series mostly up to about 51 µM). The procedure, abridged:
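Kinetic fluorescence (3 min, 1 s resolution) following stimulation with TRH at 1 nM final; HEK293 cells bearing human TRHR; 5 min compound preincubation at RT; concentration-response over 15 points, triplicates.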

SMILES strings stand for the structures. Unmarked numbers belong to inactive results. Results filed as inconclusive are left out. The source made the active and inactive calls. Unless noted, calls follow the shape of the dose curve; as a rule, active = well fitted curve in the direction sought with a large enough effect in the repeat runs; inconclusive = weak or mixed curves; inactive = no such curve, though single readings can be large; an effect the other way counts as inactive or inconclusive.
% is scaled to controls: 0 for no effect and ±100 for the full control effect.

Sequence of Cytochrome P450 2D6 (Homo sapiens) (P10635 whole entry, looked up): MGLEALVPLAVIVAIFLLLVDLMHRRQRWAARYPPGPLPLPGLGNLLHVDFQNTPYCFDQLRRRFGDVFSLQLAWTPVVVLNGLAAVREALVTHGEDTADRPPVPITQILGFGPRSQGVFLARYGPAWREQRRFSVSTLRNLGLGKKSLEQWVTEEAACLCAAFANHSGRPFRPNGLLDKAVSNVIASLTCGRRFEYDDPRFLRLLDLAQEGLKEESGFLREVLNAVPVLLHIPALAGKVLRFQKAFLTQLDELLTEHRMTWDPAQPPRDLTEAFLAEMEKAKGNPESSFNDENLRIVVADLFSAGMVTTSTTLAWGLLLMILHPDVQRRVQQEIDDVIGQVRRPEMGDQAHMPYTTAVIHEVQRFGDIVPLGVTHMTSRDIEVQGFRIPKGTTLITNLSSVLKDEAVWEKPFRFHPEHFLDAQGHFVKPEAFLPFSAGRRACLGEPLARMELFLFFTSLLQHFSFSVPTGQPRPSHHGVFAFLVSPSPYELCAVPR
Sequence of Nuclear receptor subfamily 1 group I member 2 (Homo sapiens) (O75469 whole entry, looked up): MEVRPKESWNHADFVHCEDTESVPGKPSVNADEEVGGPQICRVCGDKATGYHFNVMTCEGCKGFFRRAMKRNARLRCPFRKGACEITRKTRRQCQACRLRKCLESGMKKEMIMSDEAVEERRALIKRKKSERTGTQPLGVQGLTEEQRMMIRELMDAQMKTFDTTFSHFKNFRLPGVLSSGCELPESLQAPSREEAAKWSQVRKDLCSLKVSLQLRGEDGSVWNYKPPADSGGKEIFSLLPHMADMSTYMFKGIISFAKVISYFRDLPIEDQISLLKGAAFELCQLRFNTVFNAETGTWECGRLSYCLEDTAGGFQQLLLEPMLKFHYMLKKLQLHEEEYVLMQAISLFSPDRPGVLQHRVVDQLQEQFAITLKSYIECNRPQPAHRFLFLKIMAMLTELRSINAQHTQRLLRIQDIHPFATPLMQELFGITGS
Sequence of Progesterone receptor (Homo sapiens) (P06401 whole entry, looked up): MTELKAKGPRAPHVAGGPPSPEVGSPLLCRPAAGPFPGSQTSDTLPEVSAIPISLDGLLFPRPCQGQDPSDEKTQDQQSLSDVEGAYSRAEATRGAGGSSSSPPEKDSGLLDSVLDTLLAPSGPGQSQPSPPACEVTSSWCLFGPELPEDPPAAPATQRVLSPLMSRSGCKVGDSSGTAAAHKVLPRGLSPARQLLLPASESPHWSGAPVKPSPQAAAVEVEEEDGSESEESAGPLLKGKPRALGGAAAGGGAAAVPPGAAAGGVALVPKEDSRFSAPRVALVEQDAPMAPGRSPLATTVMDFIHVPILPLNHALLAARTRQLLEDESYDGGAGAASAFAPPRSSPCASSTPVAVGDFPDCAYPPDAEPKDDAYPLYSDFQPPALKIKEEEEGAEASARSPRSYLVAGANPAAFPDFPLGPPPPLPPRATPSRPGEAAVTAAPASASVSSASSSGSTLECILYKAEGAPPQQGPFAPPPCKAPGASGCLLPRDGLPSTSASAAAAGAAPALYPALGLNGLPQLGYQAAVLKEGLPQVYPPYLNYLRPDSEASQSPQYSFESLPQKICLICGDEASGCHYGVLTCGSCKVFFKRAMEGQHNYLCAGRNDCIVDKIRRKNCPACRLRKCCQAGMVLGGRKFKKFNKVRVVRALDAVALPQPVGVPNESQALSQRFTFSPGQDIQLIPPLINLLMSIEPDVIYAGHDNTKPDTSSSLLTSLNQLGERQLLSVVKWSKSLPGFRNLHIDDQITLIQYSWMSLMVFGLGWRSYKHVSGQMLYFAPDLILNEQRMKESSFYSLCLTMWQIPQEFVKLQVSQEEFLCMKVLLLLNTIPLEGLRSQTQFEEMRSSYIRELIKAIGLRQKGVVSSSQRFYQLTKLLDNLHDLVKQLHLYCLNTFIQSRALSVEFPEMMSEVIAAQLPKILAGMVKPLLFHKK
Sequence of Thyrotropin-releasing hormone receptor (Homo sapiens) (P34981 whole entry, looked up): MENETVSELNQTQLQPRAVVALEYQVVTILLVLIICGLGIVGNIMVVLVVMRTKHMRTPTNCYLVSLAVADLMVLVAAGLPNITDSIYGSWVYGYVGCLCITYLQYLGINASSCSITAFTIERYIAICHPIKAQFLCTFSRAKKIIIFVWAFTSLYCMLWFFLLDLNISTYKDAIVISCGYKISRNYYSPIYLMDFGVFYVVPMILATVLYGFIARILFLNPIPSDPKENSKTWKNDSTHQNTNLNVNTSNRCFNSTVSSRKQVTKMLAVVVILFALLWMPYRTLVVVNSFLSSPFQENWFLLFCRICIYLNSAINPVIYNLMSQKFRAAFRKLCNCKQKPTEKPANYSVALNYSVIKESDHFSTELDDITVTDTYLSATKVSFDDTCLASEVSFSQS
Sequence of Cytochrome P450 2C19 (Homo sapiens) (P33261 whole entry, looked up): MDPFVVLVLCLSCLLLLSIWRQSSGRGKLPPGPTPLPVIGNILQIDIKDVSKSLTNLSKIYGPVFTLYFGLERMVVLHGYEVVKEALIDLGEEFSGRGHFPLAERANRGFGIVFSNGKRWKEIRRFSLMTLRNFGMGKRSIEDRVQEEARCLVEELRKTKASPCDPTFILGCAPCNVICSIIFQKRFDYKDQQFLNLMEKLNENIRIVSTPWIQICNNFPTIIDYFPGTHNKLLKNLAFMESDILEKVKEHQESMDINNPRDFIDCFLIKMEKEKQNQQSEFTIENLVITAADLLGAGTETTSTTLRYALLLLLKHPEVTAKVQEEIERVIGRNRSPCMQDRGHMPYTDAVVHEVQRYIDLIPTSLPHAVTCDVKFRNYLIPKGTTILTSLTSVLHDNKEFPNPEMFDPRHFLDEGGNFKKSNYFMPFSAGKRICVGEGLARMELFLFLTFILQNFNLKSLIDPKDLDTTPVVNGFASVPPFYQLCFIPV
Sequence of Nuclear receptor subfamily 1 group I member 2 (Rattus norvegicus) (Q9R1A7 whole entry, looked up): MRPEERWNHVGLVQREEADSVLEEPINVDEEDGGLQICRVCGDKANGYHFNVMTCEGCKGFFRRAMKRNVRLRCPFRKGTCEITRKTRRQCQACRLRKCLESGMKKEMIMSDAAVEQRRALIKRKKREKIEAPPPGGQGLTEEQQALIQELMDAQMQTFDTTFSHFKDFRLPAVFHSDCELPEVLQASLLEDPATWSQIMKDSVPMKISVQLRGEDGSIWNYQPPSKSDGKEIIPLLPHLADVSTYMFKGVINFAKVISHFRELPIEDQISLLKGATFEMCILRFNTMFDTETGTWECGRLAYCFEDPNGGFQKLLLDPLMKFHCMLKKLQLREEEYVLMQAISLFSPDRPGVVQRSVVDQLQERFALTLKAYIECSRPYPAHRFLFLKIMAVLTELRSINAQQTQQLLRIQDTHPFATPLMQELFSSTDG

`Nc1ncnc2c1ncn2[C@@H]1O[C@H](COP(=O)(O)O)[C@@H](O)[C@H]1O`: in experiment [1], the molecule was called inactive. Further, the Potency result in [2], in experiment [3], in [4], in [5], in experiment [6] and in experiment [7] was “inactive” each time. The Potency entry in experiment [8], in experiment [9], in experiment [10], in [11], in experiment [12] and in experiment [13] was “inactive” each time. The Potency result in experiment [15], in experiment [16], in experiment [17] and in experiment [18] was “inactive” throughout. Also, the max activation in experiment [14] is -2.61%.

For `Clc1ccc(C(c2ccccc2Cl)C(Cl)Cl)cc1` (stereo unspecified), in experiment [1], the molecule was called inactive. Moreover, the Potency in [2] was 3.44 µM (active); in [13] it was 10.9 µM (active). The Potency entry in experiment [19], in experiment [4], in experiment [5], in [6], in [20] and in experiment [7] was “inactive” in each case. The Potency entry in [8], in experiment [9] and in experiment [12] was “inactive” each time.

With `O=C(O)CCCCCCC(=O)O`, the call in experiment [1] was inactive. For the same molecule, the Potency result in experiment [2], in [3], in experiment [4], in experiment [5], in experiment [6] and in experiment [20] was “inactive” each time. Besides, the Potency result in experiment [8], in [9], in [10], in experiment [11], in experiment [12] and in experiment [13] was “inactive” in each case. In addition, the Potency in [17] is 35.9 µM (active).

As for `CC1=C(/C=C/C(C)=C/C=C/C(C)=C\C=O)C(C)(C)CCC1`, the outcome in experiment [1] was inactive. In addition, the Potency entry in experiment [2], in experiment [3], in experiment [4], in experiment [5], in [20] and in experiment [7] was “inactive” each time. The Potency entry in [8] and in experiment [9] was “inactive” each time. Further, the Potency in experiment [10] was 57.9 µM (active); in [13], 51.6 µM (active); in experiment [18], 37.8 µM (active).

In the case of `Cc1cccc(Br)c1`, the result in experiment [1] was inactive. The Potency in experiment [2] is 10.9 µM (active); in experiment [19] it was 54.8 µM (active). Also, the Potency result in [4], in experiment [5], in [6], in [9], in [10] and in experiment [11] was “inactive” throughout. In addition, the Potency entry in experiment [12] and in [17] was “inactive” in each case.

Turning to `CC(C)(C)c1n[nH]c(=O)n(N)c1=O`, the molecule was called inactive in experiment [1]. Moreover, the Potency entry in [2], in experiment [19], in [4], in [5], in experiment [6] and in [20] was “inactive” each time. Besides, the Potency entry in [7], in experiment [8], in experiment [9], in [10], in experiment [12] and in experiment [13] was “inactive” each time. Also, the Potency entry in experiment [17] and in experiment [18] was “inactive” throughout.

With `CN1[C@@H]2CC[C@@H]1CC(OC(=O)C(CO)c1ccccc1)C2` (stereo partly specified), in experiment [1], the result was inactive. In addition, the Potency result in experiment [2], in [19], in experiment [4], in experiment [5], in experiment [6] and in [8] was “inactive” throughout. Moreover, the Potency result in experiment [9], in [10] and in experiment [12] was “inactive” each time.

In the case of `CCO[Si](CCCSSSSCCC[Si](OCC)(OCC)OCC)(OCC)OCC`, the molecule was classed as inactive in [1]. Also, the Potency result in [2], in experiment [19], in experiment [5], in experiment [20], in experiment [8] and in experiment [9] was “inactive” in each case. Also, the Potency entry in experiment [11], in [12] and in [13] was “inactive” in each case. In experiment [18], the Potency is 5.03 µM (active).

Turning to `CCCCCCCCC(C)=O`, the molecule was called inactive in experiment [1]. Also, the Potency entry in experiment [2], in [3], in [5], in experiment [6], in experiment [7] and in experiment [8] was “inactive” each time. The Potency result in experiment [9], in [10], in [11], in [12], in [13] and in [18] was “inactive” in each case.
